# Test results from PubChem BioAssay.
# Several values for one entry are separate records, joined by “and”; a condition that tells them apart may be missing. Equal entries are not always repeated. Activity calls are given as the source filed them.
# Assays:
# Albumin (Bos taurus) = Albumin (Bos taurus) (UniProt P02769); test: bovine serum albumin binders on microarray, profiling panel, artefact control for SMM control protein annotation, biochemical, small-molecule microarray, Alexa647 label, 635/667 nm fluorescence (AID 1118); settings: BSA-A647 binding, fluorescence 635 nm, higher = more signal;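 note: score merges 667 nm emission intensity and signal-to-noise per printed compound spot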
# Chain of Albumin (Bos taurus) (P02769 whole entry, looked up): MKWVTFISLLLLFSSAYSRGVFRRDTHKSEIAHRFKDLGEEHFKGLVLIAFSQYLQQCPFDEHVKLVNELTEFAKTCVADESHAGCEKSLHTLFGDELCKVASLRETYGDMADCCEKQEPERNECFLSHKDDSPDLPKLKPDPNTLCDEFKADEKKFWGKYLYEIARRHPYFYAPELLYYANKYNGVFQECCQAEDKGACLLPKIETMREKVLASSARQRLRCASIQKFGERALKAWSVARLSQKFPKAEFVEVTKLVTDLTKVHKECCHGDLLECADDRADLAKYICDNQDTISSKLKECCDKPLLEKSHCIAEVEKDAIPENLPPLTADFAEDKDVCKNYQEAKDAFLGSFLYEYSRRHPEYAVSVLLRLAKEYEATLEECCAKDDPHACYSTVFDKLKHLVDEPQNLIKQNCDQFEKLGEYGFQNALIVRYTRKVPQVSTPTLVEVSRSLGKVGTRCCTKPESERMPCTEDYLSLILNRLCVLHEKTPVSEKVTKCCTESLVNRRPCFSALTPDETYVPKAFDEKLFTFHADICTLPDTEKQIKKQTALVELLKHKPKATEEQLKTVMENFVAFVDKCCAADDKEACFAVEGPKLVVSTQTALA
# [1] = small-molecule microarray binders of probe aXIP, primary screen, biochemical, NeuroSMM set, 635/667 nm fluorescence (AID 1119); settings: higher = more signal, called active from +8 up or from −8 down;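 note: probe is the protein aXip251-270 applied at 1 µg/mL to compound-printed slides; binding of probe to printed compounds measured as 667 nm fluorescence plus signal to noise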
# [2] = small-molecule binders of probe aNOTCH3, primary screen, biochemical, small-molecule microarray, 635/667 nm fluorescence (AID 1120); settings: higher = more signal;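 note: probe is a biotin-tagged antibody raised against NOTCH3 rather than NOTCH3 protein; score merges spot fluorescence near 667 nm with spot signal to noise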
# [3] = small-molecule binders of probe aNOTCH2, primary screen, biochemical, small-molecule microarray, 635/667 nm fluorescence (AID 1121); settings: higher = more signal;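 note: score merges feature fluorescence read at 667 nm with its signal to noise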
# [4] = biological target: Carbonic anhydrase 2 (Homo sapiens) (UniProt P00918); test: CAII small-molecule binders, profiling panel, biochemical, small-molecule microarray, Alexa647-labelled CAII (AID 1122); settings: CAII-A647 binding fluorescence, higher = more signal
# [5] = COS7 lysate on small-molecule microarray, probe aHis, 635 nm (AID 1123); settings: COS7 cell lysate, fluorescence, higher = more signal;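 note: z-score combines 667nm fluorescence intensity with signal-to-noise per printed compound spot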
# [6] = compound binding in COS7 lysate, probe aLAP1, primary screen, cell lysate, small-molecule microarray (AID 1124); settings: probe aLAP1, fluorescence, higher = more signal;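 note: lysate comes from COS7 cells expressing LAP1 and is applied at 0.3 µg/mL; score merges spot fluorescence near 667 nm with signal-to-noise over triplicate slides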
# Sam68 (KHDRBS1) = test: Sam68 small-molecule binders, primary screen, biochemical, small-molecule microarray, 635 nm fluorescence (AID 1125); settings: small-molecule microarray binding, higher = more signal;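 note: score merges 667 nm channel intensity with signal to noise over triplicate slides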
# [7] = tested on: Chordin-like protein 2 (CHRDL2); test: CHRDL2 small-molecule binders, primary screen, biochemical, small-molecule microarray, 635 nm fluorescence (AID 1126); settings: small-molecule microarray binding, fluorescence 635 nm; higher = more signal;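 note: printed compound slides probed with Chrdl2 protein at 4 µg/mL for 1 h at 4 C; score merges 667 nm emission intensity with signal to noise over three replicate slides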
# [8] = biological target: Concanavalin-A (Canavalia ensiformis) (UniProt P02866); test: ConA small-molecule binders, primary screen, artefact control for SMM control protein annotation, biochemical, small-molecule microarray, Alexa647 label, 635 nm (AID 1127); settings: ConA-A647 binding fluorescence, higher = more signal;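 note: z combines 667 nm emission intensity with signal-to-noise across three replicate slides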
# Chain of Concanavalin-A (Canavalia ensiformis) (P02866 whole entry, looked up): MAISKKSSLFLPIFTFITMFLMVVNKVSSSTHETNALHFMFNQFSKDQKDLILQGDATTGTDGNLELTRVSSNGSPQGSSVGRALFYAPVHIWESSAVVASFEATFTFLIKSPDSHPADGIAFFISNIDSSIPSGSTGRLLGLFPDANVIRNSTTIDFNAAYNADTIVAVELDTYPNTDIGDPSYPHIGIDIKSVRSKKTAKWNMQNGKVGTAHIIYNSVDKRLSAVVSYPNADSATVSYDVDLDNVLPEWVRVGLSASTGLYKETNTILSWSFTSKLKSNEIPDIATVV
smiles,measurement,setting,value
C=CCN(CCCC)C(=O)C(c1cccs1)N(C(=O)/C=C\C(=O)O)c1c(Cl)cccc1CO (stereo not given),composite z-score,Albumin (Bos taurus),-0.854 and -0.198
same,composite Z-score,[1],-0.089 (inactive) and 0.339 (inactive)
same,composite z-score,[2],-0.589 and -0.431
same,composite z-score,[3],-0.162 and -0.147
same,composite z-score,[4],-0.3 and 0.0384
same,composite z-score,[5],-0.99 and -0.632
same,composite z-score,[6],-0.307 and 0.993
same,composite z-score,Sam68 (KHDRBS1),-0.843 and -1.73
same,composite z-score,[7],-4.02 and -2.94
same,composite z-score,[8],-3.43 and -2.5
C=CCN(CCCCC)C(=O)C1N(CCCCCCO)C(=O)C2C(C(=O)O)C3C=CC21O3 (stereo not given),composite z-score,Albumin (Bos taurus),-1.03 and 0.785
same,composite Z-score,[1],0.207 (inactive) and 0.382 (inactive)
same,composite z-score,[2],-0.374 and -0.327
same,composite z-score,[3],0.316 and -0.193
same,composite z-score,[4],0.85 and 0.83
same,composite z-score,[5],0.66 and 0.309
same,composite z-score,[6],0.752 and -0.289
same,composite z-score,Sam68 (KHDRBS1),-0.408 and -1.45
same,composite z-score,[7],-3.13 and -1.54
same,composite z-score,[8],-0.556 and -1.47
C=CCN(CCCC)C(=O)C1N(c2ccc(CCO)cc2)C(=O)C2C(C(=O)O)C3C=CC21O3 (stereo not given),composite z-score,Albumin (Bos taurus),-0.196 and -1.75
same,composite Z-score,[1],-0.708 (inactive) and -0.319 (inactive)
same,composite z-score,[2],-0.454 and -0.477
same,composite z-score,[3],0.0039 and -0.14
same,composite z-score,[4],0.809 and 0.91
same,composite z-score,[5],0.253
same,composite z-score,[6],-1.05 and -0.525
same,composite z-score,Sam68 (KHDRBS1),-1.48 and -0.741
same,composite z-score,[7],-3.26 and -3.79
same,composite z-score,[8],-1.74 and -2.64
Cc1cc2c(nc1C)CCCN2CC(C)ON=C[C@@H](C)[C@H](OCc1ccccc1)C(C)C (stereo not given in full),composite z-score,Albumin (Bos taurus),-0.69
same,composite Z-score,[1],0.339 (inactive)
same,composite z-score,[2],0.0642
same,composite z-score,[3],-0.0596
same,composite z-score,[4],-0.345
same,composite z-score,[5],0.0869
same,composite z-score,[6],-0.442
same,composite z-score,Sam68 (KHDRBS1),-1.3
same,composite z-score,[7],0.173
same,composite z-score,[8],-0.804
CC(C)OC(=O)C=C1C[C@@H](c2cccc(C(F)(F)F)c2)O[C@@H](c2cccc(C(F)(F)F)c2)O1,composite z-score,Albumin (Bos taurus),0.516 and 0.8
same,composite Z-score,[1],-0.313 (inactive) and -0.0102 (inactive)
same,composite z-score,[2],-0.166 and -0.257
same,composite z-score,[3],-0.0597 and -0.118
same,composite z-score,[4],0.407 and 0.738
same,composite z-score,[5],2.3 and 0.841
same,composite z-score,[6],1.56 and 0.103
same,composite z-score,Sam68 (KHDRBS1),-0.167 and 1.11
same,composite z-score,[7],-0.24 and -0.619
same,composite z-score,[8],0.711 and 1.06
COC(=O)C1=C(C)N(Cc2ccccc2)C2=C3C(=O)CCC[C@@H]3[C@@](O)(C(=O)OC)C(=O)N2[C@@H]1c1ccccc1,composite z-score,Albumin (Bos taurus),0.0476 and 0.354
same,composite Z-score,[1],-0.0521 (inactive) and -0.191 (inactive)
same,composite z-score,[2],-0.0077 and 0.178
same,composite z-score,[3],-0.125 and -0.114
same,composite z-score,[4],0.362 and 0.0465
same,composite z-score,[5],0.0949 and 0.111
same,composite z-score,[6],-0.0012 and 0.0654
same,composite z-score,Sam68 (KHDRBS1),0.368 and -0.0561
same,composite z-score,[7],0.674 and 0.24
same,composite z-score,[8],0.596 and -0.917
C[N+](C)(C)CCCCCCNC(=O)[C@@H]1C[C@@H]2C(=O)N[C@@H](CCCC[N+](C)(C)C)C(=O)N2[C@@H]1c1ccc(O)cc1,composite z-score,Albumin (Bos taurus),-0.595 and 0.0621
same,composite Z-score,[1],0.722 (inactive) and 0.318 (inactive)
same,composite z-score,[2],-0.0918 and 0.0016
same,composite z-score,[3],-0.164 and -0.147
same,composite z-score,[4],0.747 and 0.82
same,composite z-score,[5],-0.251 and 0.233
same,composite z-score,[6],0.774 and 0.322
same,composite z-score,Sam68 (KHDRBS1),-0.351 and 0.428
same,composite z-score,[7],0.952 and 0.671
same,composite z-score,[8],0.197 and 0.299
C[C@@H](ON=C1[C@H]2CCn3c(=O)n(-c4ccccc4)c(=O)n3[C@H]2[C@H](O)[C@@H]2O[C@H]12)c1cn([C@H](CO)Cc2ccccc2)nn1,composite z-score,Albumin (Bos taurus),0.0073
same,composite Z-score,[1],0.116 (inactive)
same,composite z-score,[2],-0.216
same,composite z-score,[3],-0.17
same,composite z-score,[4],-0.0324
same,composite z-score,[5],0.392
same,composite z-score,[6],0.012
same,composite z-score,Sam68 (KHDRBS1),0.209
same,composite z-score,[7],0.353
same,composite z-score,[8],0.349
C=CCN(C(=O)C1N(CCOCCO)C(=O)C2C(C(=O)O)C3C=CC21O3)c1ccc(OC)cc1 (stereo not given),composite z-score,Albumin (Bos taurus),-0.0638 and -1.17
same,composite Z-score,[1],-0.598 (inactive) and -0.613 (inactive)
same,composite z-score,[2],-0.421 and -0.459
same,composite z-score,[3],-0.211 and -0.143
same,composite z-score,[4],0.797 and 0.959
same,composite z-score,[5],-0.39 and 0.89
same,composite z-score,[6],1.39 and 0.112
same,composite z-score,Sam68 (KHDRBS1),-1.5 and -2.25
same,composite z-score,[7],-2.17 and -3.32
same,composite z-score,[8],-2.82 and -1.96
CC(C)=NO[C@@H](C)c1cc(-c2c(C)cc(C)cc2C)no1,composite z-score,Albumin (Bos taurus),0.0075
same,composite Z-score,[1],0.454 (inactive)
same,composite z-score,[2],-0.181
same,composite z-score,[3],-0.181
same,composite z-score,[4],-0.223
same,composite z-score,[5],-0.177
same,composite z-score,[6],0.214
same,composite z-score,Sam68 (KHDRBS1),-0.228
same,composite z-score,[7],0.227
same,composite z-score,[8],0.154
CC[C@@H]1C(Sc2ccccc2)C(C(=O)O)[C@H](c2ccc(C)cc2)N1S(=O)(=O)c1ccc(C)cc1 (stereo not given in full),composite z-score,Albumin (Bos taurus),0.978 and 0.899
same,composite Z-score,[1],0.242 (inactive) and 1.85 (inactive)
same,composite z-score,[2],0.411 and -0.022
same,composite z-score,[3],0.0739 and -0.0635
same,composite z-score,[4],0.232 and 0.755
same,composite z-score,[5],0.893 and 2.52
same,composite z-score,[6],0.541 and 0.418
same,composite z-score,Sam68 (KHDRBS1),1.33 and 1.3
same,composite z-score,[7],-0.682 and -0.367
same,composite z-score,[8],1.22 and 1.09
C=CCN(CCCC)C(=O)C1N(C(C)(C)CO)C(=O)C2C(C(=O)O)C3C=CC21O3 (stereo not given),composite z-score,Albumin (Bos taurus),-0.0353 and -0.347
same,composite Z-score,[1],-0.726 (inactive) and -1.17 (inactive)
same,composite z-score,[2],-0.589 and -0.497
same,composite z-score,[3],-0.161 and 0.544
same,composite z-score,[4],0.909 and 0.619
same,composite z-score,[5],0.12 and -0.103
same,composite z-score,[6],-0.2 and -0.226
same,composite z-score,Sam68 (KHDRBS1),-1.62 and -1.72
same,composite z-score,[7],-3.25 and -1.75
same,composite z-score,[8],-1.25 and -2.32
C#CCCCON=C1C[C@@H](O)[C@@H](O)[C@@H]2[C@@H]3C(=O)N(C4CCCCC4)C(=O)[C@@H]3CC[C@H]12,composite z-score,Albumin (Bos taurus),0.691
same,composite Z-score,[1],-0.393 (inactive)
same,composite z-score,[2],-0.0006
same,composite z-score,[3],-0.11
same,composite z-score,[4],0.508
same,composite z-score,[5],0.186
same,composite z-score,[6],0.806
same,composite z-score,Sam68 (KHDRBS1),0.866
same,composite z-score,[7],-0.133
same,composite z-score,[8],1.15
C=CCN(C(=O)C1N(CCOCCO)C(=O)C2C(C(=O)O)C3C=CC21O3)C(C)(C)C (stereo not given),composite z-score,Albumin (Bos taurus),0.106 and -0.502
same,composite Z-score,[1],0.519 (inactive) and -0.158 (inactive)
same,composite z-score,[2],-0.465 and -0.469
same,composite z-score,[3],-0.116 and -0.153
same,composite z-score,[4],-0.115 and -0.524
same,composite z-score,[5],-0.717 and -1.47
same,composite z-score,[6],-0.882 and -0.478
same,composite z-score,Sam68 (KHDRBS1),-1.29 and -0.941
same,composite z-score,[7],-3.33 and -1.51
same,composite z-score,[8],-0.455 and -0.884
CCCNC(=O)OC[C@H]1O[C@H](CCON=C(C)CCN2CCc3nc(-c4ccccc4)c(-c4ccccc4)cc3C2)C=C[C@@H]1Oc1ccc(OC)cc1,composite z-score,Albumin (Bos taurus),0.216
same,composite Z-score,[1],0.126 (inactive)
same,composite z-score,[2],0.0179
same,composite z-score,[3],-0.108
same,composite z-score,[4],-0.0398
same,composite z-score,[5],0.73
same,composite z-score,[6],0.354
same,composite z-score,Sam68 (KHDRBS1),0.389
same,composite z-score,[7],-0.273
same,composite z-score,[8],0.472
C=CCN(CCCCC)C(=O)C1N(c2ccc(CCO)cc2)C(=O)C2C(C(=O)O)C3C=CC21O3 (stereo not given),composite z-score,Albumin (Bos taurus),0.193 and 0.344
same,composite Z-score,[1],-1.27 (inactive) and -0.154 (inactive)
same,composite z-score,[2],-0.474 and 0.157
same,composite z-score,[3],-0.127 and -0.0716
same,composite z-score,[4],-0.349 and 0.574
same,composite z-score,[5],-0.632 and -0.323
same,composite z-score,[6],-0.18 and -1.2
same,composite z-score,Sam68 (KHDRBS1),-0.393 and -0.951
same,composite z-score,[7],-0.914 and -1.38
same,composite z-score,[8],-1.1 and -1.15
